Laboratory results taken from PubChem BioAssay (NCI).
Compounds without any hit were thinned out: in the full panel of roughly 83,000, 20% have a hit.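 Single-concentration screen, 48 h exposure, 96-well plates. Endpoint: percent growth. Below 10 = active.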 The source made the active and inactive calls.

Legend:
Assay in all cases: NCI-60 one-dose screen, 48 h (100 = growth as untreated, 0 = no growth, -100 = all killed)
Settings in all cases: 10 µM
DU-145 prostate = test system: DU-145 prostate
K-562 leukemia = test system: K-562 leukemia
MALME-3M melanoma = test system: MALME-3M melanoma
MDA-MB-231 breast = test system: MDA-MB-231 breast
RXF 393 renal = test system: RXF 393 renal
SF-268 CNS = test system: SF-268 CNS
SF-295 CNS = test system: SF-295 CNS
SF-539 CNS = test system: SF-539 CNS
UACC-257 melanoma = test system: UACC-257 melanoma
M14 melanoma = test system: M14 melanoma

Measured: growth

Cc1ccc(CSc2nc(-c3ccc(F)cc3)c(C#N)c(=O)[nH]2)cc1
inactive: DU-145 prostate 101% | K-562 leukemia 91.1% | MALME-3M melanoma 117% | MDA-MB-231 breast 104% | RXF 393 renal 95.1% | SF-268 CNS 101% | SF-295 CNS 95.6% | SF-539 CNS 101% | UACC-257 melanoma 102% | M14 melanoma 116%

Cc1cc2nc3c4ccccc4n(CCO)c3nc2cc1C
inactive: DU-145 prostate 58% | K-562 leukemia 74.4% | MALME-3M melanoma 37.8% | MDA-MB-231 breast 18.5% | RXF 393 renal 38.6% | SF-268 CNS 78.1% | SF-295 CNS 66% | SF-539 CNS 37.1% | UACC-257 melanoma 91.7%

COC[C@@H](CC(C)C)N=C1N/C(=C\c2ccc3ncsc3c2)C(=O)N1C
inactive: DU-145 prostate 20.9% | K-562 leukemia 17.7% | SF-268 CNS 19.1% | SF-295 CNS 23.2%
active: MALME-3M melanoma 7.51% | MDA-MB-231 breast 0.748% | RXF 393 renal -19.2% | SF-539 CNS -15.6% | UACC-257 melanoma 6.69%

O=c1cc(-c2ccccc2)oc2cc(OCCCNCc3ccccc3)cc(O)c12
active: K-562 leukemia -20.1% | MALME-3M melanoma -94.3% | MDA-MB-231 breast -43.1% | RXF 393 renal -56.7% | SF-295 CNS -81.8% | SF-539 CNS -97.3% | UACC-257 melanoma -69.7% | M14 melanoma -76%
inactive: DU-145 prostate 13.2% | SF-268 CNS 25.2%

COc1ccc(N(C)c2cc(C#N)nc3ccccc23)cc1N
active: SF-539 CNS -23.7%
inactive: DU-145 prostate 20.3% | K-562 leukemia 10.7% | MALME-3M melanoma 62.1% | MDA-MB-231 breast 12.2% | RXF 393 renal 57.2% | SF-268 CNS 22% | SF-295 CNS 15.8% | UACC-257 melanoma 63.3%

COc1cc(OC(F)(F)F)ccc1C(=O)Nc1sc2c(c1C#N)CCC(=O)C2
active: SF-539 CNS 8.76%
inactive: DU-145 prostate 103% | K-562 leukemia 11% | MALME-3M melanoma 85% | MDA-MB-231 breast 66.7% | RXF 393 renal 22.8% | SF-268 CNS 96.6% | SF-295 CNS 60.7% | UACC-257 melanoma 98%

O=c1cc(-c2ccccc2)oc2cc(OCCCCNCc3ccccc3)cc(O)c12
active: K-562 leukemia -17.6% | MALME-3M melanoma -92.6% | MDA-MB-231 breast -12.4% | RXF 393 renal -79.8% | SF-295 CNS -93.5% | SF-539 CNS -96.2% | UACC-257 melanoma -35.6% | M14 melanoma -75.9%
inactive: DU-145 prostate 27.6% | SF-268 CNS 43.6%

COc1ccccc1[C@H]1C(C(=O)c2ccc(Cl)cc2)C2(N[C@@H]1c1ccccc1)C(=O)Nc1ccccc12 (stereo partly drawn)
active: DU-145 prostate 3.98% | K-562 leukemia 0.571% | MALME-3M melanoma -37.4% | MDA-MB-231 breast -71.9% | RXF 393 renal -73.8% | SF-295 CNS -63.6% | SF-539 CNS -60.8% | UACC-257 melanoma -2.04%
inactive: SF-268 CNS 10.2%

COc1ccc([C@H]2C(C(=O)c3ccc(Cl)cc3)C3(N[C@@H]2c2ccccc2)C(=O)Nc2ccc(Cl)cc23)cc1 (stereo partly drawn)
active: K-562 leukemia 3.72% | MALME-3M melanoma -10.6% | MDA-MB-231 breast -68.3% | RXF 393 renal -64.3% | SF-295 CNS -63.2% | SF-539 CNS -46.1% | UACC-257 melanoma 9.2%
inactive: DU-145 prostate 14.6% | SF-268 CNS 20.2% | M14 melanoma 11%

CONC[C@]1(C)C=C2C(=O)[C@](C)(O)C3(CC3)C(C)=C2[C@H]1O
active: DU-145 prostate 2.57% | K-562 leukemia 2.9% | MALME-3M melanoma -73.5% | MDA-MB-231 breast -33.5% | RXF 393 renal -85.9% | SF-268 CNS -4.06% | SF-295 CNS -9.33% | SF-539 CNS -80.5% | UACC-257 melanoma -27.2% | M14 melanoma -13.5%

COc1ccc([C@H]2C(C(=O)c3ccc(Cl)cc3)C3(N[C@@H]2c2ccccc2)C(=O)Nc2ccc(Br)cc23)cc1 (stereo partly drawn)
inactive: DU-145 prostate 17% | SF-268 CNS 18.9% | UACC-257 melanoma 17% | M14 melanoma 16.1%
active: K-562 leukemia 5.88% | MALME-3M melanoma -7.99% | MDA-MB-231 breast -58.3% | RXF 393 renal -72.9% | SF-295 CNS -60.2% | SF-539 CNS -21.5%

O=C1NC(=NC23CC4CC(CC(C4)C2)C3)N/C1=C\c1ccc2ncsc2c1
inactive: K-562 leukemia 10.5% | SF-295 CNS 13% | UACC-257 melanoma 26.7% | M14 melanoma 42%
active: DU-145 prostate 6.29% | MALME-3M melanoma 2.66% | MDA-MB-231 breast -8.83% | RXF 393 renal -63.6% | SF-268 CNS -11.5% | SF-539 CNS -23.9%

CC(=O)NNc1ccc2nnc(-c3ccc(Br)cc3)n2n1
inactive: DU-145 prostate 103% | K-562 leukemia 95.5% | MALME-3M melanoma 107% | MDA-MB-231 breast 94% | RXF 393 renal 68.5% | SF-268 CNS 102% | SF-295 CNS 96.1% | SF-539 CNS 90.2% | UACC-257 melanoma 105% | M14 melanoma 98.2%

CC(=O)OC[C@@]1(C)C2CC[C@]3(C)C(CC=C4C5CC(C)(C)CC[C@]5(C(=O)Nc5ccccc5)CC[C@]43C)[C@@]2(C)C[C@@H](OC(C)=O)[C@@H]1OC(C)=O (stereo partly drawn)
inactive: DU-145 prostate 44.9% | K-562 leukemia 12.7% | MALME-3M melanoma 54.3% | MDA-MB-231 breast 60.6% | RXF 393 renal 64.2% | SF-268 CNS 52.5% | SF-295 CNS 19.9% | SF-539 CNS 41.6% | UACC-257 melanoma 18.5% | M14 melanoma 50.9%

COc1cc2oc(-c3cccc(C(=O)Nc4ccc(Cl)cc4)c3)cc(=O)c2c(OCCNC(=O)CNC(=O)OC(C)(C)C)c1OC
inactive: DU-145 prostate 77.5% | K-562 leukemia 46% | MALME-3M melanoma 65% | MDA-MB-231 breast 30.1% | SF-268 CNS 81.8% | SF-295 CNS 50.6% | SF-539 CNS 67.3% | UACC-257 melanoma 80.8% | M14 melanoma 60.2%
active: RXF 393 renal -17.7%

COc1ccc2[nH]c(=O)c(CSc3nccc(-c4ccc(Cl)cc4)n3)cc2c1
active: RXF 393 renal -23.7% | SF-295 CNS -20.3% | SF-539 CNS -70.3% | UACC-257 melanoma 6.77%
inactive: DU-145 prostate 44.8% | K-562 leukemia 23.2% | MALME-3M melanoma 46.4% | MDA-MB-231 breast 18.4% | SF-268 CNS 28.8% | M14 melanoma 55.2%

COc1cccc(/C=N/NC(=O)c2ccc3nc(-c4ccc(Cl)cc4)[nH]c3c2)c1O
active: DU-145 prostate -96.1% | K-562 leukemia -37.2% | MALME-3M melanoma -96.3% | MDA-MB-231 breast -72.8% | RXF 393 renal -96.5% | SF-268 CNS -79% | SF-295 CNS -91.3% | SF-539 CNS -99% | UACC-257 melanoma -83.8% | M14 melanoma -79.5%

C=C1CCC2C3(C)COC(c4c(F)cccc4F)OC3CCC2(C)C1C/C=C1/C(=O)OCC1O (stereo not drawn)
active: DU-145 prostate -60.3% | MALME-3M melanoma -62.7% | MDA-MB-231 breast -33.4% | RXF 393 renal -72.8% | SF-295 CNS -21% | SF-539 CNS -92.2% | UACC-257 melanoma -46.8% | M14 melanoma -23.7%
inactive: K-562 leukemia 13.4% | SF-268 CNS 65.2%

Cc1ccc(F)cc1N/C=c1\s/c(=C(\C#N)C(=O)Nc2ccccc2)n(-c2ccccc2)c1=O
active: MDA-MB-231 breast 2.68% | RXF 393 renal 6.54%
inactive: DU-145 prostate 54.5% | K-562 leukemia 83.4% | MALME-3M melanoma 53% | SF-268 CNS 69.5% | SF-295 CNS 47.8% | SF-539 CNS 27% | UACC-257 melanoma 99% | M14 melanoma 82.4%

COC(=O)C(Cc1ccc(O)c(O)c1)NC(=O)C(CSC/C=C(\C)CCCC(C)CCCC(C)CCCC(C)C)NC(C)=O (stereo not drawn)
inactive: DU-145 prostate 75.5% | MALME-3M melanoma 87.4% | MDA-MB-231 breast 38.1% | RXF 393 renal 48.3% | SF-268 CNS 27.6% | UACC-257 melanoma 56.4% | M14 melanoma 13.9%
active: K-562 leukemia 5.33% | SF-295 CNS 1.8% | SF-539 CNS -34.7%

COc1ccc2[nH]c(=O)c(CSc3cccc(N)c3)cc2c1
inactive: DU-145 prostate 59.4% | K-562 leukemia 15.6% | MALME-3M melanoma 97.1% | MDA-MB-231 breast 72.7% | RXF 393 renal 84.8% | SF-268 CNS 58% | SF-295 CNS 31.2% | SF-539 CNS 71.3% | UACC-257 melanoma 62.3% | M14 melanoma 24%

C=CC(=O)Nc1ccc(C(=O)/C=C/c2ccc(N(C)CCF)cc2)c(O)c1
active: DU-145 prostate -51.2% | K-562 leukemia 9.77% | MALME-3M melanoma -50.1% | RXF 393 renal -82.4% | SF-268 CNS -19.7% | SF-295 CNS -4.58% | SF-539 CNS -81.5% | UACC-257 melanoma -61.6%
inactive: MDA-MB-231 breast 17%

CO[C@@H]1CSSC1Cn1nc(-c2ccc(Oc3ccccc3)cc2)c2c(N)ncnc21 (stereo partly drawn)
active: K-562 leukemia 4.87% | MALME-3M melanoma 8.55% | M14 melanoma -90.6%
inactive: DU-145 prostate 49.8% | MDA-MB-231 breast 52.1% | RXF 393 renal 28.8% | SF-268 CNS 39.5% | SF-295 CNS 47.8% | SF-539 CNS 44.1% | UACC-257 melanoma 10.9%

Cc1cc(C(F)(F)F)ccc1C(=O)Nc1sc2c(c1C#N)CCC(=O)C2
inactive: DU-145 prostate 20.3% | SF-268 CNS 17.1%
active: K-562 leukemia 2.39% | MALME-3M melanoma -82.5% | MDA-MB-231 breast -73.4% | RXF 393 renal -64.9% | SF-295 CNS -25.5% | SF-539 CNS -79.9% | UACC-257 melanoma -39.5% | M14 melanoma -59.2%

N#Cc1c(NC(=O)c2ccc(C(F)(F)F)cc2)sc2c1CCC(O)=C2
inactive: DU-145 prostate 38.5% | MALME-3M melanoma 23.2% | MDA-MB-231 breast 13.5% | RXF 393 renal 14.6% | SF-268 CNS 43.3% | SF-295 CNS 17.5% | UACC-257 melanoma 36% | M14 melanoma 13%
active: K-562 leukemia 8.86% | SF-539 CNS 3.2%

COc1ccc(N(C)c2cc(C#N)nc3ccccc23)cc1/C=C/C(=O)NO
inactive: DU-145 prostate 16.7%
active: K-562 leukemia 4.1% | MALME-3M melanoma -56.5% | MDA-MB-231 breast -73.5% | RXF 393 renal -82.2% | SF-268 CNS -30% | SF-295 CNS -73.8% | SF-539 CNS -89.6% | UACC-257 melanoma -26.2% | M14 melanoma 2.45%

Nc1cccnc1/C=N/NC(=S)NCCNC(=O)c1ccc(-n2nc(-c3ccccc3O)nc2-c2ccccc2O)cc1
active: K-562 leukemia 7.44% | RXF 393 renal -10.6% | SF-295 CNS -6.19% | SF-539 CNS -23.2% | UACC-257 melanoma 7.34%
inactive: DU-145 prostate 27.9% | MALME-3M melanoma 14.3% | MDA-MB-231 breast 19.8% | SF-268 CNS 32.8%
